Inhibition data for 16 molecules are collected here from ChEMBL document CHEMBL1961873, “Compounds: GSK PKIS; Assays: Nanosyn kinase panel” (2012).

For test [1], the target named is T1, Serine/threonine-protein kinase TBK1 (Homo sapiens) (UniProt Q9UHD2).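 Note: values are mean inhibition of TBK1, screened as part of the GSK published kinase inhibitor set.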
T1 sequence (whole entry): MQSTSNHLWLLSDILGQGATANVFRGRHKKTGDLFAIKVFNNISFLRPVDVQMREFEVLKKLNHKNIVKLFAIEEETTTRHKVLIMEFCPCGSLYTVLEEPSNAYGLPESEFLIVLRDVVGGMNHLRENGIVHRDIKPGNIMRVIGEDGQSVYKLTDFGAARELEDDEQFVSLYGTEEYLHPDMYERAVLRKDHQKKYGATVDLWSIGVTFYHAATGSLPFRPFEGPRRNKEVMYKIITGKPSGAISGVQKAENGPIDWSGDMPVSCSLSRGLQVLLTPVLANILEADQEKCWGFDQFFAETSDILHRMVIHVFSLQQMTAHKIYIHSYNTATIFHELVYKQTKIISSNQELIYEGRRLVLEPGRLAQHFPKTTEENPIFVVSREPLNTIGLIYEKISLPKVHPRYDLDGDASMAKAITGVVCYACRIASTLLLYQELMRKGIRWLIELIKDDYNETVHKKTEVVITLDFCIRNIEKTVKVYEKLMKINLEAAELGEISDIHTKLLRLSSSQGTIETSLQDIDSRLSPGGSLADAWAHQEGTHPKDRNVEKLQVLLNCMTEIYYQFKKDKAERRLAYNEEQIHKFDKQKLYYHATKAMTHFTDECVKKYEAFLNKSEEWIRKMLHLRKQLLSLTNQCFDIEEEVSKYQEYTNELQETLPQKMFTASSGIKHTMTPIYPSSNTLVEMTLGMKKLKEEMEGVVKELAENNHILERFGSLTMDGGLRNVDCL
The following applies: at 1 µM.

In test [2] the target is T2, Testis-specific serine/threonine-protein kinase 1 (Homo sapiens) (UniProt Q9BXA7).
T2 sequence (whole entry): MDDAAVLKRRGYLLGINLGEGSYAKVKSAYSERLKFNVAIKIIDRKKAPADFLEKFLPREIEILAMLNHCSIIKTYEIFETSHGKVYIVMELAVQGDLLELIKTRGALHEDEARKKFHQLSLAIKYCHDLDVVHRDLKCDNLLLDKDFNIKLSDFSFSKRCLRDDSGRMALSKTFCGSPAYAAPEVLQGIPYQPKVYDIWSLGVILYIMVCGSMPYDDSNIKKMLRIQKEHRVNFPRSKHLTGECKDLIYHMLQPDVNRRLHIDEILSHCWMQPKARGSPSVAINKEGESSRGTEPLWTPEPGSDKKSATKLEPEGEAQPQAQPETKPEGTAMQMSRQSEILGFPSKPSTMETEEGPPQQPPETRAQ
The following applies: at 0.1 µM.

The target of test [3] is T2, Testis-specific serine/threonine-protein kinase 1 (Homo sapiens). The note with it: at 1 µM.
In test [4] the target is T3, Testis-specific serine/threonine-protein kinase 2 (Homo sapiens) (UniProt Q96PF2).
T3 sequence (whole entry): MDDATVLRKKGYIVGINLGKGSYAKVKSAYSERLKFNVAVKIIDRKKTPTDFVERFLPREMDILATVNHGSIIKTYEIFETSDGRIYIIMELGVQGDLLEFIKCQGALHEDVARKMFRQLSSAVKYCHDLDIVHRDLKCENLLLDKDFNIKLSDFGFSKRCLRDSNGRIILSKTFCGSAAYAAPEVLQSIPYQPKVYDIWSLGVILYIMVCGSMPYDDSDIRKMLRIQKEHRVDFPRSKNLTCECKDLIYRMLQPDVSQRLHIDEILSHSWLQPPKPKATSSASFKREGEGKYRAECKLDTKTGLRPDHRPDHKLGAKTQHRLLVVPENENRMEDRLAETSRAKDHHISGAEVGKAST
The following applies: at 0.1 µM.

Test [5] concerns the target T3, Testis-specific serine/threonine-protein kinase 2 (Homo sapiens). The note with it: at 1 µM.
For test [6], the target named is Casein kinase I isoform alpha (Homo sapiens) (UniProt P48729). The note with it: at 0.1 µM.
Casein kinase I isoform alpha (Homo sapiens), sequence (P48729 2-337 limits assumed): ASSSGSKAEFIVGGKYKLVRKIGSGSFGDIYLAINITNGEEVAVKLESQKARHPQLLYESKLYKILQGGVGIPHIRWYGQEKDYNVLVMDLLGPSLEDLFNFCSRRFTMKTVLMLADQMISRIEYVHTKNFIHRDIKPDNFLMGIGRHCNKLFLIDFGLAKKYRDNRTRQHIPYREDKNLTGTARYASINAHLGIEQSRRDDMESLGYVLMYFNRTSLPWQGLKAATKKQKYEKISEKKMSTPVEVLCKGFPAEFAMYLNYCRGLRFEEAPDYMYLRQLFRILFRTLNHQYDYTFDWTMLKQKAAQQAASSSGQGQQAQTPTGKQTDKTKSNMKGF
Test [7] shares this target. The following applies: at 1 µM.
Test [8] addresses Casein kinase I isoform gamma-1 (Homo sapiens) (UniProt Q9HCP0). The note with it: at 0.1 µM.
Test [9] shares this target. The note with it: at 1 µM.
The target of test [10] is Casein kinase I isoform gamma-2 (Homo sapiens) (UniProt P78368). The following applies: at 0.1 µM.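 Note: values are mean inhibition figures reported as part of the GSK PKIS dataset.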
Casein kinase I isoform gamma-2 (Homo sapiens), sequence (P78368 whole entry, looked up, canonical isoform): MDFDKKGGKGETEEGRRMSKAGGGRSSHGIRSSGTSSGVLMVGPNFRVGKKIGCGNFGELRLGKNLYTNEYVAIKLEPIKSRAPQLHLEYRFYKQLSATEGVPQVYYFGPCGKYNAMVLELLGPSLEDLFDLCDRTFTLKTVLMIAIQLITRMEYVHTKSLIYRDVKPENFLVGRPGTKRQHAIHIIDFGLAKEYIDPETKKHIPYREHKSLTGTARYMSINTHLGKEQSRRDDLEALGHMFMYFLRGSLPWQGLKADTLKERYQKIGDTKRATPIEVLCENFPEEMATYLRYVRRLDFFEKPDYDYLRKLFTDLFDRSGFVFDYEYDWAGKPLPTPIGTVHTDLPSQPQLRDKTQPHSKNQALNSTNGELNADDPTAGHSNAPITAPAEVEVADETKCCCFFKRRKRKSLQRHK

Casein kinase I isoform gamma-1 (Homo sapiens), sequence (Q9HCP0 whole entry, looked up, canonical isoform): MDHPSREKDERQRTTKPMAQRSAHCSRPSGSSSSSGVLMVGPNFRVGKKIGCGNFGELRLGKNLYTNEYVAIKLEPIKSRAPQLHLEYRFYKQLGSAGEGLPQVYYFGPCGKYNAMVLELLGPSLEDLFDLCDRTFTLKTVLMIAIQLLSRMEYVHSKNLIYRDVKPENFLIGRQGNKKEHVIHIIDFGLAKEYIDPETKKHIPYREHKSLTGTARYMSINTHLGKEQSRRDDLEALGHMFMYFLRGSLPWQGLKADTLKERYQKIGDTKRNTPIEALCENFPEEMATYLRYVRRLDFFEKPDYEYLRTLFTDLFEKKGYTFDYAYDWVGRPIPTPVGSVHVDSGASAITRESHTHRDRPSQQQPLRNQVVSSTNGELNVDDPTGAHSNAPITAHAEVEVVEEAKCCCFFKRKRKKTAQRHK

Consider `COc1cc(C=NNc2ncnc3c2cnn3-c2ccccc2)ccc1O`, for which the inhibition (usually the relative decrease from the control value, in per cent) in test [1] is 21.5%; in [2], 5.71%; in test [3], 1.92%; in [4], 1.3%; in test [5], -1.3%; in test [6], 4.04%. Besides, the inhibition in [7] was 6.98%; in test [8], 1.27%; in [9], 3.26%; in [10] it was 2.04%.
Turning to `CS(=O)(=O)CCNCc1nc(-c2ccc3ncnc(Nc4ccc(F)c(Cl)c4)c3c2)cs1`, the inhibition in test [1] worked out at 2.28%; in test [2], 1.9%; in test [3] it was 0.45%; in test [4] it was 0.45%; in [5], 1.08%; in test [6], 0.89%. The inhibition in test [7] was 1.04%; in test [8], 1.14%; in [9], 1.55%; in [10], 1.92%.
For the molecule `CCn1c(-c2nonc2N)nc2cnc(Oc3cccc(NC(=O)c4ccc(OCCN5CCOCC5)cc4)c3)cc21`, the inhibition in test [1] worked out at 7.42%; in [2] it was 24.3%; in [3], 72.8%; in test [4], 2.29%; in test [5], 3.44%; in test [6] it was 0.67%. The inhibition in test [7] is 1.31%; in [8], 3.07%; in test [9], 2.93%; in test [10], 2.55%.
With `Cc1cccc(-c2n[nH]cc2-c2ccc3ncccc3n2)n1`, the inhibition is -2.11% in test [1]; 0.8% in test [2]; 0.75% in [3]; -0.09% in test [4]; 1.08% in test [5]; 1.85% in test [6]. The inhibition was found to be 1.42% in test [7], 0.4% in test [8], 1.1% in test [9] and 0.55% in test [10].
On to `COc1ccc(-c2coc3ncnc(N)c23)cc1`, for which the inhibition was determined as 7.65% in test [1]; 4.08% in test [2]; 3.27% in [3]; 1.1% in test [4]; 0.95% in test [5]; 6.3% in [6]. For the same molecule, the inhibition was 4.04% in [7], 4.29% in [8], 4.94% in test [9] and 4.25% in test [10].
For `CCc1cccc(NC(=O)Nc2ccc(Oc3ccc4nc(NC(=O)OC)[nH]c4c3)cc2)c1`, the inhibition amounted to 0.79% in test [1]; 1.3% in test [2]; 1.11% in [3]; 0.77% in test [4]; 1.72% in test [5]; 2.12% in test [6]. Further, the inhibition came out at 0.76% in test [7], 1.05% in [8], 0.85% in [9] and 1.08% in test [10].
Regarding `COc1cc(C)c(NC(=O)CN(C)C)cc1Nc1nc(Nc2cccc(F)c2C(N)=O)c2cc[nH]c2n1`, the inhibition was 25.5% in test [1]; 61.6% in test [2]; 89.3% in test [3]; 31.8% in test [4]; 73.2% in [5]; -0.74% in test [6]. Besides, the inhibition in test [7] was determined as 21.5%; in test [8], 2.04%; in [9] it was 12.9%; in [10] it was 1.61%.
As to `CCn1c(-c2nonc2N)nc2c(C#CC(C)(C)O)nc(OC[C@@H](N)c3ccccc3)cc21`, the inhibition is 3.45% in test [1]; 9.5% in test [2]; 53.4% in test [3]; 0.46% in test [4]; -0.44% in test [5]; -0.17% in test [6]. For the same molecule, the inhibition was 0.97% in test [7], -1.79% in test [8], 2.42% in test [9] and -1.05% in test [10].
With `COc1ccc(COc2ccc(Cc3cnc(N)nc3N)cc2OC)cc1`, the inhibition was 2.86% in [1]; 0.44% in test [2]; -1.27% in test [3]; -0.95% in [4]; -0.65% in test [5]; 0.49% in [6]. Also, the inhibition was 0.48% in test [7], -0.8% in [8], -0.45% in test [9] and -2.36% in [10].
For the molecule `CCn1c(-c2nonc2N)nc2ccncc21`, the inhibition in [1] is 1.82%; in [2], 2.36%; in test [3], 1.75%; in test [4], 0.59%; in test [5], -0.93%; in test [6] it was 0.34%. Also, the inhibition in test [7] was 1.43%; in test [8] it was 0.65%; in test [9] it was -0.84%; in test [10] it was 0.24%.
For `CS(=O)(=O)Nc1ccc(N/C=C2\C(=O)Nc3ccccc32)cc1`, the inhibition in [1] is 14.2%; in test [2], 0.15%; in test [3] it was 2.2%; in test [4] it was -1.89%; in test [5], -1.19%; in test [6], -2.3%. Further, the inhibition in test [7] is 7.96%; in test [8], -1.92%; in test [9], 1.81%; in [10], -1.68%.
Turning to `Fc1cccc(COc2ccc(Nc3ncnc4cc(-c5ccc[nH]5)sc34)cc2Cl)c1`, the inhibition in test [1] was determined as 3.65%; in test [2], 2.48%; in test [3] it was 2.76%; in test [4], 1.09%; in test [5] it was 2.13%; in test [6], 0.63%. Further, the inhibition is 0.84% in [7], -1.43% in test [8], -0.95% in test [9] and -1.97% in test [10].
As for `Cc1ccc(NC(=O)c2ccnc(N3CCCC3)c2)cc1-c1ccc(C(=O)NCC2CC2)cc1`, the inhibition worked out at 8.32% in test [1]; 3.77% in test [2]; 3.59% in [3]; 1.08% in test [4]; 1.39% in test [5]; 5.28% in [6]. Further, the inhibition in [7] is 2.01%; in test [8], 0.99%; in test [9], 3.3%; in test [10] it was -0.87%.
Regarding `COC(=O)Nc1nc2cc(Oc3cccc(NC(=O)Nc4cc(C(F)(F)F)ccc4F)c3)ccc2[nH]1`, the inhibition is 4.23% in test [1]; -0.26% in [2]; -0.63% in [3]; -0.42% in [4]; -1.58% in [5]; -1.03% in test [6]. Besides, the inhibition is -0.8% in test [7], 0.24% in test [8], 0.48% in [9] and -0.21% in [10].
On to `COc1cc2c(cc1Nc1nc(N3CCc4ccccc43)c3cc[nH]c3n1)N(C(=O)CN(C)C)CC2`, for which the inhibition turned out to be 5.19% in [1]; 10.2% in test [2]; 19.2% in test [3]; 9.19% in test [4]; 13.6% in test [5]; 6.69% in [6]. In addition, the inhibition in test [7] was 2.45%; in test [8], 1.43%; in [9], 3.55%; in test [10], 0.72%.
As for `[O-][S+]1CCN(Cc2ccc(-c3ccc4ncnc(Nc5ccc(OCc6ccccc6)c(F)c5)c4c3)o2)CC1`, the inhibition in test [1] was 2.87%; in test [2] it was 1.77%; in [3], 0.49%; in test [4] it was 0.63%; in test [5] it was -1.37%; in [6], 2.43%. For the same molecule, the inhibition turned out to be 4.39% in test [7], 2.09% in test [8], 3.44% in test [9] and 1.93% in test [10].
